Results as given in PubChem BioAssay AID743280 (The Scripps Research Institute Molecular Screening Center, 2014).
The whole screen tested about 2,000 compounds, of which about 680 (34%) were called active.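 Rule for the calls: active = mean inhibition across triplicates above the hit cutoff set in the earlier primary screen (cut at about 19% in these data); inactive = the rest.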 Only a sample is shown.

The compounds below were run against Group 3 secretory phospholipase A2 (Homo sapiens) (UniProt Q9NZ20) (assay: human group III sPLA2 inhibitors, confirmation, biochemical, QFRET, triplicate (AID 743280;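 note: 0% = enzyme with DMSO and 100% = DMSO wells lacking enzyme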)). Conditions: recombinant hGIII-sPLA2, BODIPY PC-A2 QFRET fluorescence; at 12.2 µM; stronger effect = higher value.
Chain of Group 3 secretory phospholipase A2 (Homo sapiens) (Q9NZ20 whole entry, looked up): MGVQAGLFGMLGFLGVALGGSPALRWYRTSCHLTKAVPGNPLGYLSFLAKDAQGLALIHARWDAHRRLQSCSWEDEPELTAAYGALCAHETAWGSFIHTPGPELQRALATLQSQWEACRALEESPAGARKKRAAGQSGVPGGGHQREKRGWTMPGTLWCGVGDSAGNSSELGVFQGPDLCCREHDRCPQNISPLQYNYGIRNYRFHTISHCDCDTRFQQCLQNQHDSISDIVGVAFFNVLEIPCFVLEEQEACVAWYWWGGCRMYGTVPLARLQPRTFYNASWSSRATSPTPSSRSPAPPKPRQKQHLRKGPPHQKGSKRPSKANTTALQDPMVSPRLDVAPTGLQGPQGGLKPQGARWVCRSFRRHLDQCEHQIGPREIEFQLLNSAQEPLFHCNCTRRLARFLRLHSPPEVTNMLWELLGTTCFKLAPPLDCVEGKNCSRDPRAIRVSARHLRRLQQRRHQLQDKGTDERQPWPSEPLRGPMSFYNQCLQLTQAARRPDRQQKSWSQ

inhibition, active:
Oc1ccc2ccccc2c1N=Nc1nccs1 47.5%
CN(C)S(=O)(=O)c1cccc(NC(=S)N/N=C/C(=O)c2ccccc2)c1 33.4%
O=C(OC12CC3CC(CC(C3)C1)C2)c1ccc(NCc2cc(O)ccc2O)cc1 42.8%
NC[C@H](Cc1ccccc1)NCCc1cc(C(F)(F)F)cc(C(F)(F)F)c1 23.4%
N=C(N)SCc1cccc2ccccc12 23.3%
O=C(NNc1ccccn1)c1ccc(Cl)nc1 25.9%
CCOc1ccc(Br)cc1CSC(=N)N 26%
COc1ccc(C(N)c2csc(NC(=O)Nc3cccc(C(F)(F)F)c3)n2)cc1 (stereo not given) 23%
Cc1ccc2sc(NNC(=O)c3ccc4c(c3)OCCO4)nc2c1C 38.7%
CCOc1ccc2[nH]c(=S)sc2c1 27.4%
COc1ccc(C(=O)NC(=S)NNC(=O)c2c(-c3ccccc3)noc2C)cc1 35.4%
CSC1=NN(c2ccccc2)CN(c2ccccc2)N1C 25.6%
Cc1cccc(-n2cnc(C(=O)NNC(=S)Nc3ccccc3)c2)n1 46.5%
CC(=O)NC(c1cccs1)c1cc(Br)c2cccnc2c1O (stereo not given) 19.7%
CC(C)CC(=O)NC(=S)NNC(=O)c1cccc([N+](=O)[O-])c1 31.6%
O=C(N/N=C/c1cc(Cl)cc([N+](=O)[O-])c1O)C(O)(c1ccccc1)c1ccccc1 35.7%
O=C(NNC(=S)NC1CC2CCC1C2)c1ccc(Cl)cc1 (stereo not given) 22.9%
Cc1ccc(S(=O)(=O)N2CCOCC2)cc1C(=O)NC(=S)N(Cc1ccccc1)C(C)C 21.7%
c1ccc(C2=Nc3cccc4cccc(c34)N2)cc1 50.5%
O=C1C(=O)N(Cc2ccc(-c3ccsc3)cc2)c2ccc(OC(F)(F)F)cc21 32.9%
S=C(NNC(=S)NC1CC2CCC1C2)NC1CC2C=CC1C2 (stereo not given) 22.1%
O=C(NNC(=S)Nc1ccc(F)cc1)[C@H]1C[C@@H]1c1ccccc1 35.9%

inhibition, inactive:
Nc1ccc(Nc2ccccc2)cc1 17.8%
Cc1ccccc1NC(=O)C1CCN(c2ncccn2)CC1 -1.34%
CCCCn1c(=S)[nH]c2ccccc2c1=O 12.9%
C#CCCCc1nc2ccccc2c(=O)n1N 1.47%
COc1cc(NS(=O)(=O)c2ccc3ccccc3c2)c2ncccc2c1 11%
CC(=O)c1nnn(-c2ccc(Cl)cc2C#N)c1C 1.06%
CCN(CC(=O)NC1CCS(=O)(=O)C1)S(=O)(=O)c1ccccc1 (stereo not given) -6.89%
CC(C(=O)Nc1ccccc1-c1ccccc1)N1CCOCC1 (stereo not given) 3.12%
Cc1ccc(C2CC(c3cccc(C)c3)n3nc(N)nc3N2)cc1 (stereo not given) 6.67%
COc1ccc(C(=O)Nc2sc(C)c(C)c2CN2CCOCC2)cc1 8%
CC(=O)Oc1ccc2c(c1)C(=O)c1ccccc1C2=O 1.09%
O=C(/C=C/c1c(Cl)cccc1Cl)NCc1ccccc1 3.51%
Cc1c(NC(=S)NCc2ccc(F)cc2)cccc1[N+](=O)[O-] 3.91%
Cn1c2c(c(=O)n(C)c1=O)C1c3ccccc3OCC1C(C)(C)O2 (stereo not given) -1.2%
CC(C)(C)c1cc2cccnc2n1Cc1cccc(F)c1 13.1%
C/C(=N/NC(=O)c1cc(Cl)ccc1O)C12CC3CC(CC(C3)C1)C2 15.1%
CCCCCCCCCCOC(=O)C[N+](C)(C)CC1CCCCC1O (stereo not given) 4.96%
CC(C)(c1ccccc1)c1ccc(OCCN)cc1 0.24%
COc1cccc(NC(C)=[N+](C)CCNS(=O)(=O)c2ccc(Cl)cc2)c1 -1.54%
COC(=O)C(C)n1cnc2c(nnn2-c2ccc(F)cc2)c1=O (stereo not given) 1.8%
COCCCNC(=O)CNC(=S)N(Cc1cc(OC)c(OC)c(OC)c1)C1CCCC1 7.62%
Cc1[nH]c(N)nc(=S)c1CCCNc1ccccc1 18.5%
CC(NC(=O)COC(=O)Cn1cc(C(F)(F)F)ccc1=O)c1ccccc1 (stereo not given) 0.6%
O=C(NC(=S)Nc1ncccn1)c1ccccc1Br 10.1%
CN(C)c1ccc(NC(=O)NC2CCCCN(Cc3ccc(Cl)cc3)C2=O)cc1 (stereo not given) 6.59%
Cc1ccc(C2Nc3ccccc3C(=O)N2CCN2CCNC2=O)cc1 (stereo not given) -3.41%
COc1ccccc1OCC(=O)OCn1c(SC)nnc(C)c1=O -3.63%
COc1ccccc1OCCn1c(SCC(N)=O)nc2ccccc21 13.8%
CC(C)c1cc(C(=O)N/N=C/c2ccoc2)c(O)c(C(C)C)c1 9.71%
NS(=O)(=O)c1ccc(CCNC(=O)NC2CCCCC2)cc1 -1.05%
Cc1cc(NCCc2c[nH]c3ccccc23)ccc1Oc1cccnc1 10.5%
O=C(COc1ccc(S(=O)(=O)NCc2ccccc2)cc1)N1CCOCC1 -1.27%
NC(c1csc(NC(=O)Nc2ccccc2Oc2ccccc2)n1)c1ccccc1Cl (stereo not given) 8.22%
CN(CC(=O)Nc1ccc(N2CCOCC2)cc1)CC(=O)Nc1ccccc1[N+](=O)[O-] -2.32%
CCCCn1c(N)c(N(CCOC)C(=O)COc2c(C)cccc2C)c(=O)[nH]c1=O 10.8%
Cc1cccc(N2CCN(c3ccc(NC(=O)/C=C\C(=O)O)cc3)CC2)c1 7.11%
Nc1[nH]c(C(=O)c2ccccc2)c(-c2ccc(Br)cc2)c1C(=O)NC1CC1 12.2%
C/C(=N\NC(=O)CSc1nc2ccccc2c(=O)n1-c1ccccc1C)c1cccs1 -11%
CCN(Cc1ccccc1)C(=O)CN1C(=S)NC(C)(C)CC1C (stereo not given) 8.88%
CSc1ccc(NC(=O)/C=C/C(=O)O)cc1 -0.31%
O=C(NN1C(=O)C2C3C=CC(C3)C2C1=O)c1ccco1 (stereo not given) 1.65%
CC(C)=CCCC1(C)C=Cc2c(ccc3c2[nH]c2cc(O)c(C)cc23)O1 (stereo not given) -8.08%
CC[C@]1(O)C[C@@H]2CN(CCc3c([nH]c4ccccc34)[C@@](C(=O)OC)(c3cc4c(cc3OC)N(C)[C@H]3[C@@](O)(C(=O)OC)[C@H](OC(C)=O)[C@]5(CC)C=CCN6CC[C@]43[C@@H]65)C2)C1 10.2%
